An excerpt weighted towards active compounds, which were near 4% of everything screened.
KKLEB tox: cytotoxicity in KKLEB CF airway cells, primary screen, cytotoxicity control for CF NF-kB inhibitor project, cell-based, uHTS, fluorescence assay plates. KKLEB CF airway cells viability, ATPlite luminescence, overnight; hits give low values; cells stimulated with P. aeruginosa culture filtrate. activity change (cytotoxicity), % at 5 µM. 0.36% of 360,000 active;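 active = corrected activity change at or below -50% at 5 µM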
CF NFkB inh: inhibitors of PAF-induced NF-kB signaling, primary screen, cell-based, GFP fluorescence, uHTS; 0.86% of 360,000 active; inhibition, % at 5 µM; AID 588850, 2011; KKLEB NF-kB-GFP reporter, GFP fluorescence overnight;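 active = at least 50% inhibition at 5 µM, scaled per plate between neutral and stimulator controls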;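 also: PAF is a Pseudomonas aeruginosa culture filtrate used as stimulus; plate controls were PAF-stimulated DMSO wells for no effect and unstimulated DMSO wells for full effect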
HIF-2a inh: HIF-2a reporter inhibitors, primary screen, luminescence, 786-0 RCC cells; 786-0 RCC cells HIF-2a reporter, luciferase luminescence, overnight; inhibition, % at 18.8 µM; 0.72% of 360,000 active; AID 624352, 2012;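 active = inhibition of the luminescence signal of 40% or more relative to plate controls, in a single-dose primary screen at 18.75 µM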
TWEAK Fn14 block: inhibitors of TWEAK-Fn14 signaling, primary screen, luciferase reporter cells, uHTS. inhibition, % at 10 µM. TWEAK-stimulated Fn14 reporter cells, luciferase luminescence, 8 h. AID 1159606, 2016. 2% of 360,000 active; in the data active = inhibition above about 50%
TROY signal inh: inhibitors of TROY-driven NF-kB signaling, primary screen, Q293 LMP1-TROYcd cells, NF-kB luciferase, uHTS; Q293 LMP1-TROYcd NF-kB luciferase reporter, 4 h; inhibition, % at 10 µM; 0.98% of 360,000 active;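 active = compounds whose plate-normalised and pattern-corrected inhibition of the luciferase reporter signal at the single screening dose is 50% or more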
Peg3 prom inh: Peg3 promoter-driven luciferase inhibitors, primary screen, cell-based, HeLa, luciferase luminescence | HeLa PEG-Prom luciferase reporter, overnight | inhibition, % at 20 µM | 1.7% of 360,000 active | AID 588405, 2011;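 active = inhibition of at least 50% at 20 µM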
Starred values were filed as active, the others as inactive; / = not tested or not shown.

SMILES	KKLEB tox	CF NFkB inh	HIF-2a inh	TWEAK Fn14 block	TROY signal inh	Peg3 prom inh
Cc1c(N)cccc1Cl	2	-5	15	3	-4	-9
CN1CCN(/N=C/c2ccc(N(c3ccccc3)c3ccccc3)cc2)CC1	-43	38	90*	15	64*	97*
COc1ccc(Cc2ccccc2C(=O)O)cc1	7	-15	1	6	0	5
CC(C)NC(=O)C1(C)Cc2c(-c3ccc(N(C)C)cc3)ccnc2O1 (centres undefined)	-6	17	9	-1	-10	8
CCN1C/C(=C\c2cccc([N+](=O)[O-])c2)C(=O)/C(=C/c2cccc([N+](=O)[O-])c2)C1	-57*	94*	97*	93*	2	105*
O=C(Nc1nc(-c2ccc(Cl)cc2)cs1)NC1CCCCC1	-20	15	-28	68*	58*	0
CN(C)CCN(C)Cc1ccccc1Sc1cccc2ccccc12	-12	28	3	-8	-6	102*
Cc1ccc(C(=O)NCCn2cc(SCC(=O)N3CCOCC3)c3ccccc32)cc1	18	-13	-6	86*	78*	17
N#Cc1c2ccc(OCC(=O)NCc3ccco3)cc2n2ccccc12	-9	-7	9	12	7	21
CN(CC(=O)Nc1ccccc1Cl)CC(=O)c1c(N)n(Cc2ccccc2)c(=O)n(C)c1=O	-20	-2	-1	-11	-7	-5
CC(=O)Nc1ccc(CN2C(=O)C(Cc3ccccc3)ON=C2c2cccc(F)c2)cc1 (centres undefined)	-10	-7	-21	-22	83*	6
COc1ccc2nc(C)cc(N/N=C/c3cccc(OC)c3O)c2c1	-2	-85	17	-59	-42	111*
CCOC(=O)/C(C#N)=C\c1cc(C)n(-c2ccccc2)c1C	-21	12	-84	81*	79*	-346
CCCOC(=O)CN1C(=O)c2ccccc2C1=O	15	2	1	82*	/	4
CCOC(=O)CSc1nc2cc3c(cc2cc1C#N)OCCO3	7	-2	-264	26	57*	-246
C#CCNC(=O)C1=C[C@H](c2csc3ccccc23)C[C@H](OCc2ccc(CO)cc2)O1	-7	10	21	20	6	30
O=C1NC(=S)N/C1=C/c1ccc2c(c1)OCO2	-22	78*	20	54*	13	72*
CCCOCCOC(=O)c1[nH]c2c(c1C)C(=O)CC(c1cc(OC)ccc1OC)C2 (centres undefined)	-16	54*	-2	8	32	-20
CCc1nnc(NC(=O)CCc2ccc(C)o2)s1	-2	11	-8	2	3	-18
COc1ccc(C2/C=C\CN(C(=O)c3ccc(C)cc3)[C@H](Cc3ccccc3)C(=O)N2Cc2ccc(F)cc2)cc1 (some centres undefined)	-8	-7	-1	21	6	70*
CN(Cc1ccccc1)C(=O)COC(=O)CCC(=O)c1ccc(F)cc1	-4	10	2	24	-9	-6
CCC(C)(C)NC(=O)C(c1ccc(C)cc1)N(Cc1cccs1)C(=O)c1ccc2c(c1)OCCO2 (centres undefined)	-1	10	-11	88*	55*	11
O=C(Nc1cc(S(=O)(=O)N2CCOCC2)ccc1O)c1ccc(NS(=O)(=O)c2ccc(Cl)s2)cc1	-6	-6	25	2	8	1
CC1(C)CC[C@]2(C(=O)O[C@@H]3O[C@H](CO)[C@@H](O)[C@H](O)[C@H]3O)CC[C@]3(C)C(=CCC4[C@@]5(C)CC[C@H](O[C@@H]6O[C@H](C(=O)O)[C@@H](O[C@H]7OC[C@@H](O)[C@@H](O)[C@@H]7O)[C@H](O)[C@H]6O)C(C)(C)C5CC[C@]43C)[C@@H]2C1 (some centres undefined)	13	2	9	9	-11	-2
CCOC1=C2[C@@H](CN(S(=O)(=O)c3ccc(C)cc3)[C@H]2c2ccccc2Cl)[C@H]2C(=O)NC(=O)[C@H]2C1	8	3	9	-7	0	-4
SMILES	KKLEB tox	CF NFkB inh	HIF-2a inh	TWEAK Fn14 block	TROY signal inh	Peg3 prom inh
COc1ccccc1-n1c(=O)c(C#N)c(-c2ccc([N+](=O)[O-])cc2)c2cc(C(=O)c3cc(F)ccc3O)cnc21	-8	10	15	1	8	0
CCC(c1nnnn1-c1c(C)cccc1C)N1CCCN(Cc2ccc(F)cc2)CC1 (centres undefined)	/	/	-9	-1	-4	/
CCOC(=O)N1CCc2c(sc(NC(=O)CN3CCN(C)CC3)c2C(=O)Nc2ccccc2)C1	-9	-16	7	-19	10	0
S=C(Nc1cccc(Cl)c1)Nc1cccc2cnccc12	-2	2	-39	76*	34	-22
Cn1cccc1C(=O)NC(=O)COC(=O)C12CC3CC(CC(O)(C3)C1)C2	-10	4	-92	44	79*	-102
S=C(N/N=C/c1ccc2ncccc2c1)Nc1cccnc1	10	3	18	56*	40	20
CCOC(=O)c1cnc2ccc(Cl)cc2c1NCCN(C)C	10	-12	3	-22	-15	59*
CC1=CN2C(=N)/C(=C/c3ccc(C)o3)C(=O)N=C2S1	-6	-1	-93	66*	16	-85
COC(=O)c1sc(N2C(=O)c3oc4ccccc4c(=O)c3C2c2cccc(O)c2)nc1C (centres undefined)	-1	0	11	-6	17	52*
O=C(Nc1nc(OCC(F)(F)F)cnc1/C=C\c1ccccc1)c1ccccc1	2	-3	-11	-28	-2	9
COc1ccc2c(c1)[nH]c1c(N3CCSCC3)ncnc12	-1	-4	9	48	63*	24
COc1ccc(CCN2C(=O)c3[nH]nc(-c4ccccc4O)c3C2c2cccc(Cl)c2)cc1 (centres undefined)	-7	28	27	49	30	98*
COc1ccccc1/C=C/C(=O)OCC(=O)NC(=O)NC1CCCC1	-2	15	11	-7	9	15
C=C1C(=O)OC2C1CCC(C)C1C=CC(=O)C12C (centres undefined)	6	15	28	48	2	48
CCOC(=O)c1c(NC(=O)COC(=O)CCOc2cc(C)ccc2C)sc(C(=O)N(C)C)c1C	-2	15	1	-9	20	4
CCCCCCCCCCCCCCCC[N+](C)(C)Cc1ccc(F)cc1	-32	10	37	6	13	105*
C=CCn1c(SCC(=O)N(CC)c2c(N)n(Cc3ccccc3)c(=O)[nH]c2=O)nnc1-c1ccccc1OC	6	10	0	-18	3	-2
CCCCN1CC(COCc2ccccc2)Oc2cccc(OCCN3C(=O)[C@@H]4[C@H](C3=O)C3C=C[C@H]4C3)c2S1(=O)=O (some centres undefined)	-5	43	-14	42	18	59*
CCOC(=O)/C=C(\C)Sc1cc(=O)oc2ccccc12	-34	37	3	57*	2	13

Source: PubChem (Sanford-Burnham Center for Chemical Genomics)
